Source: PubChem BioAssay (National Center for Advancing Translational Sciences (NCATS))
SMN2 splice enh = increases expression of the SMN2 splice variant | HEK293 SMN2-luciferase splicing reporter, luminescence, 30-36 h | Potency, µM (doses to about 46.1 µM), without a hit: top-dose activity change, positive = activation, actives largely listed as activators | 210,000 tested, 2.8% active | AID 1458; also: % of control where 0% means no effect; nearly all actives have a fitted effect of over 55% in size
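qHTS luciferase splicing reporter: luminescence rises when SMN2 exon 7 is included in transfected HEK293 cells. Compound exposure lasted 30-36 h at 37C, with 4.5 mM final sodium butyrate as control, followed by a ONE-Glo read.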
ELG1 genotoxic = induces genotoxicity in HEK293T cells with luciferase-tagged ELG1. HEK293T ELG1-luciferase reporter, luminescence, 16 h. Potency, µM (doses to about 46 µM), without a hit: at the top dose activity change, positive = activation, actives largely listed as activators. 330,000 tested, 1.3% active. AID 504466; also: % of control where 0% means no effect; nearly all actives have a fitted effect of over 60% in size
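ELG1-luciferase HEK293T cells, 2,000/well; compound pinned in; 16 hr, 37 °C, 5% CO2; ONE-Glo, 30 min RT; luminescence on CCD imager.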
FLuc modulator = inhibits or activates purified firefly luciferase, miR-21 counter-screen. 360,000 tested, 6.9% active. Potency, µM (series often up to 57.5 µM), for inactives: at the highest dose activity change, negative = inhibition, actives largely listed as inhibitors. P08659. purified FLuc, Km substrates, luminescence inhibition;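 also: plate controls were vehicle for no effect and reference inhibitor for full effect; nearly all actives have a fitted effect of over 55% in size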
Target sequence (P08659 whole entry, looked up): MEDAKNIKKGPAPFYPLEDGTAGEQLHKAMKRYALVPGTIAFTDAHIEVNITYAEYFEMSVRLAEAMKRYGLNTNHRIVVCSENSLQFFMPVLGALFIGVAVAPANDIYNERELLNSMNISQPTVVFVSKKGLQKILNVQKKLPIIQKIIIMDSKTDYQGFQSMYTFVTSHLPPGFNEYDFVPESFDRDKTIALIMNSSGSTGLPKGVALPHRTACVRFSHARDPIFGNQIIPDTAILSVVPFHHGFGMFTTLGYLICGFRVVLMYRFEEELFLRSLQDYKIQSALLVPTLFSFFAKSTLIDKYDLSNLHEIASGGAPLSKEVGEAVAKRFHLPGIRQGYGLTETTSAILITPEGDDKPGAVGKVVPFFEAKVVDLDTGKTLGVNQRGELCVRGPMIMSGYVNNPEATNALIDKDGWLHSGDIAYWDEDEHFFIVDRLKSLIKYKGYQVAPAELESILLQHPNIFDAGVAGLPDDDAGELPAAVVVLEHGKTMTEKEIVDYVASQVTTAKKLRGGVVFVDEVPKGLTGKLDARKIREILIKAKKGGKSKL
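Purified P. pyralis luciferase (10nM final) with 10uM D-luciferin and 10uM ATP (Km levels) in 50mM Tris acetate pH 7.5, 10mM Mg acetate, 0.01% Tween-20, 0.05% BSA; qHTS 6-point titration, ~60 µM downward; luminescence read.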
Rab9 promoter act = activators of Rab9 promoter; Potency, µM (top dose mostly 9.22 µM), inactives show at the highest dose activation, negative = inhibition, usual class: activators; AID 485297; Huh7 Rab9 promoter-luciferase reporter, luminescence, 24 h; 320,000 tested, 2.8% active; also: % of control where 0% means no effect; nearly all actives have a fitted effect of over 60% in size
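Luminescence read-out: Huh7 cells stably expressing Rab9-luciferase, treated 24 h with compound at 37 °C, then lysed with luciferase reagent for 10 min at ambient before reading.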
NPC1 promoter act = activates the NPC1 promoter. Potency, µM (titrated, usually from 9.22 µM), inactives show at the top dose activation, actives largely listed as activators. 320,000 tested, 2.4% active. Huh7 NPC1 promoter luciferase reporter, 24 h; also: % of control where 0% means no effect; nearly all actives have a fitted effect of over 60% in size
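Luminescence from an NPC1 promoter-driven luciferase reporter in stably transfected Huh7 cells was measured after 24 h compound treatment at 37 °C, followed by 10 min ambient incubation with luciferase detection reagent.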
* marks the source's active call; other numbers are inactive results; u = inconclusive; x = not tested or not shown; [ ] = dose if it differs, or a comment. An excerpt weighted towards active compounds, which were near 7.4% of everything screened. Calls follow the shape of the dose curve; as a rule, active = well fitted curve in the direction sought with a large enough effect; inconclusive = small, poorly fitted or top-dose-only effect, or another doubt; inactive = no such curve, though single readings can be large; an effect the other way counts as inactive or inconclusive. Potency is read from the fitted curve at half-maximal effect.

SMILES | SMN2 splice enh | ELG1 genotoxic | FLuc modulator | Rab9 promoter act | NPC1 promoter act
O=C(Cn1cnc2ccccc2c1=O)NCC(=O)N1CCC2(CC1)OCCO2 | 21% | 0% | 2% | -2% | 0%
O=C(N/N=C/c1c(O)n(Cc2ccco2)c(=O)[nH]c1=O)c1ccccc1O | x | 0% | 15µM* | -1% | 2%
Oc1cccc(/C=N/NP(=S)(c2ccccc2)c2ccccc2)c1 | -14% | 3% | 24µM* | -3% | 1%
CCCC[N+](=O)[O-] | 1% | x | x | x | x
Cc1cn2c(=O)cc(COC(=O)c3ccccc3F)nc2s1 | x | x | 2.7µM* | x | x
COc1ccc(-n2c(=S)[nH]c3c(sc(=S)n3-c3ccccc3)c2=O)c(OC)c1 | x | 0% | 11µM* | -3% | -7%
CN(C)c1ccc2c(c1)N=C(c1ccco1)OP2(=S)N1CCOCC1 (stereo not given) | 18% | u | 15µM* | 26% | 5%
CCOC(=O)[C@@H]1[C@@H]2c3ccccc3-c3ccccc3[C@H]2C[C@H]1O | -7%[9.22 µM] | x | x | x | x
COc1ccccc1N=Nc1ccc(N)c(C)c1 | x | u | 15µM* | 11%[1.84 µM] | 26%
COc1ccc(/C=N/N=C(/N)N[N+](=O)[O-])c(OC)c1 | -5% | 13% | u | 9% | 8%
COc1ccc(C(=O)C(C)(C)NO)cc1 | -7% | -4% | 0% | 1% | -2%
O=C(c1ccc(Cl)cc1)C1CCCN(Cc2ccon2)C1 (stereo not given) | x | 1% | 0% | -4% | -5%
COC(=O)c1ccc(NC(=O)CSc2nc3ccc(N4C(=O)C5C6C=CC(C6)C5C4=O)cc3s2)cc1 (stereo not given) | -104% | -13% | 13µM* | -8% | -4%
Oc1c(Cl)cc(Cl)cc1Cl | -1% | x | x | x | x
CCC(C)/C=C(C)/C=C/C1=CC2=C(Cl)C(=O)C(C)(OC(C)=O)C(=O)C2=CO1 (stereo not given) | x | 3% | 21µM* | 15% | -1%
OCC[n+]1c2ccccc2nc2ccc(N3CCOCC3)cc21 | x | -10% | 27µM* | -4% | -3%
Cc1cc(C=C2C(=O)NC(=O)NC2=O)c(C)n1-c1cccnc1 | x | 3% | u | 0% | 2%
CN1CCc2cc3c(c4c2C1Cc1ccccc1-4)OCO3 (stereo not given) | x | -6% | -1% | 6.3µM* | 9%
Cc1ccc(-c2nn(Cc3ccccc3)cc2C=O)cc1 | u | 14% | 19µM* | 3.5µM* | u
CC(=O)n1cc(C=C2C(=O)NC(=O)NC2=O)c2ccccc21 | x | 1%[9.26 µM] | 15µM* | 1% | -3%
O=C1NC(=S)N(C2CC2)C(=O)/C1=C/c1ccc2c(c1)CCN2CCCCl | -21% | u | 19µM* | -1% | 0%
O=C(O)[C@H]1[O][Sb][O][C@@H](C(=O)O)C1O (stereo not given in full) | -5%[9.22 µM] | x | x | x | x
O=C(Nc1ccc2nc(SCC(=O)N3CCOCC3)sc2c1)c1ccc(Cl)cc1 | x | x | 11µM* | x | x
COC(=O)[C@H]1C(=O)[C@H](C(=O)OC)[C@@H]2CC[C@H]1N2C | -9%[9.22 µM] | x | x | x | x
Nc1ccccc1C(=O)OCCOc1ccccc1 | 7.9µM* | 0.92µM* | 0.6µM* | 0.4µM* | 0.35µM*
SMILES | SMN2 splice enh | ELG1 genotoxic | FLuc modulator | Rab9 promoter act | NPC1 promoter act
Cc1onc(-c2ccccc2Cl)c1C(=O)OCC(=O)c1ccc2c(c1)OCCO2 | 13% | -9% | 4.8µM* | 7% | 7%
COC(=O)C(O)(c1ccc(NC(=O)c2ccccc2)cc1)C(F)(F)F (stereo not given) | x | 9% | 19µM* | u | u
O=C1NC(=O)C(=Cc2ccc(-c3ccc(S(=O)(=O)N4CCOCC4)cc3)o2)C(=O)N1 | x | 11% | u | 2% | -1%
CCOc1ccc(-c2nc3ccc(-c4nc5ccc(N6CCN(C)CC6)cc5[nH]4)cc3[nH]2)cc1 | 4µM* | x | x | x | x
N#Cc1cc2c(nc1SCC(=O)Nc1cccc(F)c1)C1CCN2CC1 | 6.3µM* | x | -7% | x | x
C=CCc1ccc(OCCn2nnc3ccccc32)c(OC)c1 | x | 16µM* | 11µM* | 4µM* | 2.8µM*
CN1CCN(C(=O)COc2ccc3ccccc3c2)CC1 | x | 13% | 0% | 16% | 4%
Cc1cc(C=C2C(=O)NC(=S)NC2=O)c(C)n1C1CCCC1 | 7% | 21µM* | 1.5µM* | 0% | 0%
c1ccc(C2CO2)cc1 (stereo not given) | 7% | x | x | x | x
O=C(Nc1ccc(Cl)c(Cl)c1)c1ccco1 | x | u | 21µM* | u | u
CCOc1ccc(-c2cn3c(n2)sc2cc(C(=O)N4CCCC(C)C4)ccc23)cc1 (stereo not given) | 0% | x | 4.3µM* | x | x
CC(C)CN(CC(C)C)c1ccc(C=C2C(=O)NC(=S)NC2=O)cc1[N+](=O)[O-] | -9% | -3% | -12% | 4% | 10%
O=C(O)/C=C\C(=O)Nc1ccc(Oc2ccc(Br)cc2)cc1 | -12% | 0% | 19µM* | -3% | -1%
Cc1nn(Cc2ccccc2Cl)c(Cl)c1C(=O)OCC(=O)NC(=O)NC1CCCCC1 | -31% | -1% | -8% | 0% | -1%
CCOC(=O)CSc1ncnc2c1cnn2-c1ccccc1 | u | 5% | 12µM* | 0% | 0%
O=C1NC(=O)N(c2ccc(F)cc2)C(=O)/C1=C/c1ccsc1 | 9% | 2% | 19µM* | -1% | 5%
CC(=O)Nc1ccc(NC(=O)Oc2ccccc2)cc1 | 2% | 2% | u | -1% | -4%
CC(C)[C@]1(O)[C@@H](OC(=O)c2ccc[nH]2)[C@]2(O)[C@@]3(C)C[C@@]4(O)O[C@@]5([C@H](O)[C@@H](C)CC[C@]35O)[C@]2(O)[C@]41C | -2%[9.22 µM] | x | x | x | x
O=C(Oc1ccc2ccc(OC(=O)N3CCCCCC3)cc2c1)N1CCCCCC1 | -36% | u | 13µM* | 13% | 15%
O=C1NC(=O)C(=Cc2ccc(-c3ccc(Cl)cc3)o2)C(=O)N1 | x | -16% | 6.7µM* | 0% | 0%
Cc1cc(N2CCCCC2)ccc1C=C1C(=O)N(C)C(=S)N(C)C1=O | -54% | 2% | u | -5% | -5%
Cc1cc2oc(=O)cc(-c3cc4ccccc4o3)c2cc1OC(=O)N(C)C | x | 1% | 2% | -5% | -13%
Cc1ccc(Cn2cc(C=O)c(-c3ccc(F)cc3)n2)cc1 | x | 0% | u | -2% | 5%
CCN(CC)C(=O)Oc1ccc2ccccc2c1Cl | u | 13% | 17µM* | 28% | 16%
NC(=O)c1ccc(N=Nc2c(O)[nH]c(=O)[nH]c2=O)cc1 | 11% | 4% | -1% | 0% | -6%
Cl/C=C/Cl | -4% | x | x | x | x
O=C(O)CBr | -7% | x | x | x | x
